Here are results for 136 sequences from the supplement of paper PMC3724861.

Only a selection was taken, and hits are over-represented in it overall. No count for the full screen is at hand.

The assay deals with T1, Caupolican (Caup) homeodomain DNA-binding domain.
T1 sequence: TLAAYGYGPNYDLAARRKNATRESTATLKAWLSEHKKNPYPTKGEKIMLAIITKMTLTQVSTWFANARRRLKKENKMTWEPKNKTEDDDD
The experiment in a line: PBM E-score (8-mer, recovered from the published 9-mer minima) (E-score (dimensionless, -0.5 to 0.5)); Drosophila protein; higher = stronger relative binding preference, active = 0.31 or more. Summed up:
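Caup's homeodomain DNA-binding domain (residues 214-303) was produced by in vitro transcription and translation and applied at 100 nM to custom-designed protein binding microarrays. Each value is an enrichment score giving relative binding preference for a short DNA word; higher means stronger. Published 9-mer scores were the minimum of their two constituent 8-mer scores, and the 8-mer values were recovered from those minima. A cutoff of 0.31 marks candidate binding sequences.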
As for CGTTGTCA, the “PBM E-score” value was 0.251 (inactive).

With CACTAAAG, the “PBM E-score” value is -0.125 (inactive). As for CAACATAA, the figure is 0.295 (inactive); as for CGGGACAA, 0.0647 (inactive).

For the sequence GGATCTCA, the “PBM E-score” value is -0.137 (inactive). Turning to CGCTTGTC, the “PBM E-score” value is 0.272 (inactive).

For the sequence AATTCAAG, the “PBM E-score” value was 0.118 (inactive).

On to ATGTTCAC, for which the “PBM E-score” value is 0.334 (active). In the case of GACATATA it was 0.305 (inactive); in that of AGGGCAAC, -0.0847 (inactive). As for GCATGAAA, the figure is 0.111 (inactive); as for ATGACAGA, 0.22 (inactive); as for AATATAGA, 0.138 (inactive). In the case of CCTGAGCG it was -0.215 (inactive).

Consider CGCATTGA, for which the “PBM E-score” value is -0.0262 (inactive). ATAGTTCC: the “PBM E-score” value is -0.029 (inactive). As for GCGATCGA, the figure is 0.0192 (inactive). As for CAATGACC, the figure is 0.065 (inactive); as for AACAAATA, 0.287 (inactive). As for AATATACA, the figure is 0.322 (active); as for GTGTTATA, 0.334 (active). As to AATGTTGG, the “PBM E-score” value was 0.115 (inactive). In the case of GCAACAAC it was 0.205 (inactive); in that of GTGATGAA, 0.0845 (inactive). Consider CCATGTCA, for which the “PBM E-score” value is 0.398 (active). As for ATGTTTTC, the “PBM E-score” value was 0.33 (active). Turning to GCTCCACC, the “PBM E-score” value was -0.174 (inactive). In the case of CGCTAGAA it was -0.14 (inactive); in that of GCTTGTCC, 0.305 (inactive).

Take CAAGTACC: the “PBM E-score” value is 0.159 (inactive).

In the case of GTATGTGA, the “PBM E-score” value is 0.193 (inactive). As for ACTTGTTA, the figure is 0.368 (active). As for ATCATGGA, the figure is 0.00242 (inactive). As for TCGTGTAA, the figure is 0.363 (active); as for CCCTCTAG, -0.126 (inactive); as for TACGTGGA, -0.086 (inactive).

For the sequence AACATGAA, the “PBM E-score” value is 0.387 (active). Regarding AATCCCTA, the “PBM E-score” value was 0.0149 (inactive).

Turning to ACTGTAAG, the “PBM E-score” value is 0.147 (inactive). In the case of AGTGACAA, the “PBM E-score” value is 0.255 (inactive). In the case of GGACAACA it was 0.336 (active); in that of GCATGGAA, -0.00398 (inactive); in that of GATGTTCA, 0.303 (inactive). In the case of AAGACATA, the “PBM E-score” value is 0.229 (inactive). Turning to CTGACTGC, the “PBM E-score” value was -0.0466 (inactive). For the sequence GACAACAA, the “PBM E-score” value was 0.342 (active). In the case of CCTGTACC it was 0.11 (inactive); in that of AGGTAAAT, 0.153 (inactive). Consider CATAACAA, for which the “PBM E-score” value was 0.308 (inactive). As for ACAAGAAG, the figure is 0.183 (inactive); as for AGAACACT, 0.108 (inactive); as for GTAACAAC, 0.341 (active).

As to ATACAAGG, the “PBM E-score” value was 0.283 (inactive). In the case of CTGTCAAG it was -0.017 (inactive); in that of AAGAGAGA, -0.0648 (inactive). As for AAATGTCT, the figure is 0.106 (inactive); as for CTGTTTAA, 0.111 (inactive). In the case of ACGTTACA it was 0.282 (inactive).

For the sequence ACTACACC, the “PBM E-score” value was 0.281 (inactive).

Turning to CCACATGC, the “PBM E-score” value was 0.0879 (inactive). Consider GTCGTTCA, for which the “PBM E-score” value was 0.0698 (inactive).

Turning to ACGCTGAG, the “PBM E-score” value was -0.175 (inactive). As for AAGACATG, the figure is 0.381 (active). As for CGTTTGCC, the figure is -0.0961 (inactive). As for CTTGTCGA, the figure is 0.303 (inactive); as for ATGTAATC, 0.348 (active). In the case of ACCGTGTA, the “PBM E-score” value is 0.359 (active).

Consider AAACACGT, for which the “PBM E-score” value is 0.312 (active). In the case of ATCTGTAA it was 0.15 (inactive); in that of GATGTAGC, 0.166 (inactive). With TGAGTGCA, the “PBM E-score” value is -0.0812 (inactive). Take ACAACAGC: the “PBM E-score” value is 0.214 (inactive). In the case of GGCTTAGA it was -0.112 (inactive). In the case of GGTGAACA it was 0.183 (inactive); in that of CTTGTTAC, 0.365 (active). As for CGATCATC, the figure is 0.0443 (inactive). As for AATGTACA, the “PBM E-score” value is 0.407 (active).

Take ATATTCGC: the “PBM E-score” value was 0.0752 (inactive). For ACTATTTG, the “PBM E-score” value is 0.153 (inactive). With CATGTCTC, the “PBM E-score” value is 0.314 (active). As for CACTGCTA, the figure is 0.075 (inactive); as for GTAGTAGA, 0.0981 (inactive). As to ACGAACAG, the “PBM E-score” value is 0.137 (inactive). Turning to CGTTTTCC, the “PBM E-score” value was 0.0392 (inactive). As for AGTTATTG, the figure is 0.11 (inactive). In the case of ACTTTACC it was 0.122 (inactive); in that of CACTACAA, 0.266 (inactive); in that of AAGTACTA, 0.197 (inactive). On to AAAGTATT, for which the “PBM E-score” value is 0.131 (inactive). With ACACGAGG, the “PBM E-score” value is 0.111 (inactive). In the case of GTAGATAA it was 0.14 (inactive); in that of GACAACGA, 0.179 (inactive); in that of TGCGACAA, 0.148 (inactive). As for GATAGATA, the figure is 0.08 (inactive); as for GCGGTGCC, -0.251 (inactive); as for ATGATGTC, 0.312 (active). As to GATGAACA, the “PBM E-score” value was 0.196 (inactive). As for CATGTGCA, the figure is 0.119 (inactive); as for CTTTACAC, 0.289 (inactive); as for CCTCCAAG, -0.0978 (inactive).

On to CACATGAA, for which the “PBM E-score” value is 0.226 (inactive). In the case of GACAAGGC it was 0.205 (inactive); in that of CGACAACA, 0.342 (active); in that of TAACATGA, 0.424 (active). In the case of ATGTCTTA it was 0.284 (inactive).

For the sequence CTGTAAAG, the “PBM E-score” value is 0.0792 (inactive). In the case of AACAAAAC it was 0.179 (inactive); in that of AGTACACC, 0.265 (inactive). In the case of AATGTTCG it was 0.154 (inactive); in that of GACTAGGC, -0.0927 (inactive); in that of CATGGGAC, 0.151 (inactive). As for ATTGTTCG, the figure is 0.213 (inactive); as for CGCAGCCG, -0.267 (inactive). In the case of ATCCCATC, the “PBM E-score” value is -0.00982 (inactive). As for CACACCGA, the figure is 0.0554 (inactive); as for CAACTCTA, -0.0633 (inactive). Take GAACATGC: the “PBM E-score” value is 0.354 (active).

For the sequence AAACTTGG, the “PBM E-score” value was -0.0323 (inactive). Turning to AAGGCGAC, the “PBM E-score” value was 0.00668 (inactive). In the case of CCCTAGGG it was -0.253 (inactive); in that of TGTACACA, 0.407 (active); in that of GCATGCAA, 0.0861 (inactive). As for GCACATGA, the figure is 0.182 (inactive); as for CGTAGTAA, 0.145 (inactive); as for AACAATGA, 0.244 (inactive). In the case of ATGTATAC it was 0.356 (active); in that of CTTGTTAA, 0.327 (active); in that of AATTACTA, 0.179 (inactive). As to GCACTACA, the “PBM E-score” value was 0.176 (inactive). For ATTTGACC, the “PBM E-score” value is -0.0206 (inactive). As for ATTGCGAC, the figure is 0.0529 (inactive); as for AAGTACAT, 0.402 (active); as for TACAAGAA, 0.351 (active). As for ATACAATA, the figure is 0.26 (inactive); as for ACATATAG, 0.256 (inactive). As for AGCCTACT, the figure is -0.116 (inactive).
